EphB4 antag – blocks human EphB4 binding to ephrin-B2 | P54760 | EphB4 LBD / TNYL-RAW-Alexa532 peptide, fluorescence polarization | inhibition, % at 7 µM | 97,000 compounds, 0.15% hits | AID 720;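 active = inhibition above the screen-wide mean inhibition plus 3 SD, cut at about 15% in these data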;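 note: 0% = DMSO wells and 100% = excess unlabeled TNYL-RAW peptide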
D1 mod – allosteric modulators of human D1 dopamine receptor. B-score at 10 µM. P21728. AID 641. 58,000 compounds, 5.9% hits. HEK293 D1, CRE-luciferase, dopamine EC30 potentiation; actives deviate in either direction;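 active = luminescence count or its row- and column-corrected plate score outside the 99.7% band of the plate's sample wells, on either side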
DAT uptake mod – changed human dopamine transporter uptake under cocaine IC80; Q01959; LLC-PK1 hDAT cells, [14C]-dopamine uptake with cocaine IC80; actives deviate in either direction; 110,000 compounds, 1.3% hits; B-score at 10 µM; AID 449768;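 active = Z score or B-score, a plate-position-corrected score, falls beyond the plate's 99.7% confidence bounds, in either direction; inactive = both scores lie inside the 99.7% bounds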;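 note: scored against the spread of the other compound wells on the same plate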
* = called active by the depositor; . = no result given. Only a selection was taken, and hits are over-represented in it overall.

SMILES | EphB4 antag | D1 mod | DAT uptake mod
CCc1nnc(NC(=O)c2cc3ccccc3oc2=O)s1 | 6.7 | -0.927 | -8.92*
CC(C)n1nc(C(=O)OCC(=O)c2c[nH]c3ccccc23)c2ccccc2c1=O | -1.7 | . | 0.282
Cc1ccc(-c2nc(NC(=O)CSc3nnc4scc(-c5ccccc5)n34)ns2)cc1 | . | -1.96 | 2.55*
O=C(c1cccc(C(F)(F)F)c1)N1CCOC12CCN(c1ncc(C(F)(F)F)cc1Cl)CC2 | 5.0 | . | -0.496
CN(C)c1nc(SCc2ccc(Cl)cc2)nc2c1CCCC2 | 1.7 | . | -0.206
O=c1c(Cl)c(N/N=C/c2ccc(Br)cc2)cnn1-c1ccccc1 | 8.4 | . | .
Cc1cccc(NC(=O)c2sc(Cl)nc2-c2ccccc2)c1 | 4.9 | . | -0.65
O=C(C1=C[C@H](C2CCCCC2)C[C@H](OCCCCO)O1)N1CCN(Cc2ccc3c(c2)OCO3)CC1 | . | . | 2.23*
CCc1nc(SCC(=O)c2cc(C)ccc2C)n[nH]1 | 0.6 | -0.00534 | -0.434
O=C(CCSc1nnc(-c2ccncc2)o1)Nc1ccccc1Cl | -0.8 | . | -0.92
COc1ccc(C(=O)COc2ccc(NC(C)=O)cc2)cc1 | 3.1 | -0.467 | 0.913
CCO[C@H]1OC(C(=O)N2CCOCC2)=C[C@@H](C2CC2)[C@@H]1CCCO | . | . | -0.46
Fc1ccc(-n2nnnc2-c2cnc(-c3cccs3)nc2C(F)(F)F)cc1 | -2.6 | . | -0.0842
O=C(c1cccc(Br)c1)N1CCN(C(=O)N2CCOCC2)CC1 | 6.6 | . | -0.173
O=C(NCc1ccccc1)C1=C[C@H](C2CCCCC2)C[C@H](OCCCCO)O1 | . | . | 2.09*
COc1ccc(OC)c(N(CC(=O)Nc2cccnc2)S(=O)(=O)c2ccc(C)cc2)c1 | -3.7 | . | -1.12
Clc1ccc(OCCN2CCCCC2)c(Cl)c1 | -0.2 | . | 0.0923
Cc1ccc(S(=O)(=O)Nc2nc3ccccc3nc2NCc2ccco2)cc1 | 3.2 | 1.64 | 1.38
CCCn1c(=O)c2c(c3ccccc31)OCC(=O)N2 | . | 2.16 | -0.172
O=C(COC(=O)C12CC3CC(CC(C3)C1)C2)NCCc1ccccc1 | 1.7 | . | 1.02
C[C@@H](O)C1NC(=O)[C@H](CCCCN)NC(=O)c2cc([N+](=O)[O-])cc(I)c2NCCC[C@@H](C(N)=O)NC1=O (some centres undefined) | . | . | -1.4
COc1ccc(OCc2nnc3n2N=C(c2ccc(C)cc2)CS3)cc1 | 1.4 | 1.48 | 0.27
COC(=O)C1=C(N)c2c(F)cccc2C1(C#N)c1ccc(F)cc1 (centres undefined) | 2.3 | . | -0.0556
COc1cccc(Nc2nnc(SCc3cc([N+](=O)[O-])cc4c3OCOC4)s2)c1 | 1.2 | . | -3.36*
COc1ccc(-c2nnc(SCc3nc4ccccc4s3)n2C(C)C)cc1 | 2.3 | . | 3.86*
SMILES | EphB4 antag | D1 mod | DAT uptake mod
C=C(C)c1cccc(C(C)(C)NC(=O)N2CCN(CC(N)=O)CC2)c1 | 2.7 | -0.578 | 0.949*
CCCC(=O)Nc1cnc(NC(=O)c2cccc(F)c2)cc1C | -3.1 | -3.14* | -1.45
C=C(C)c1cccc(C(C)(C)NC(=O)N2CCN(CC)CC2)c1 | -2.6 | -1.7 | -0.79
CCOC(=O)c1[nH]c2ccccc2c1NC(=O)CC(C)(C)C | 1.6 | 0.582 | -0.934
Cn1c(N2CCC(C(N)=O)CC2)nc2c1c(=O)n(Cc1ccc(Cl)cc1)c(=O)n2C | -3.1 | -0.922 | 1.61
Oc1c(CN2CCCCC2)cc(COCc2ccccc2)c2cccnc12 | 19.8* | -0.176 | 0.648
COc1ccc(OC)c(NC(=O)CSc2nnc(C3CCCCC3)n2-c2ccccc2)c1 | 0.5 | . | 1.67
Cc1ccc(S(=O)(=O)N2CCC(C(=O)NNS(=O)(=O)c3ccc(Cl)cc3)CC2)cc1 | 2.6 | . | -0.65
O=C(NCCN1CCOCC1)Nc1ccccc1 | 6.4 | . | .
O=C(C1=C[C@@H](c2ccc3c(c2)OCO3)C[C@@H](OCCCCO)O1)N1CCN(Cc2ccc3c(c2)OCO3)CC1 | . | . | 1.14
CNC(=O)c1c(C)nc(SCC(=O)NCc2ccc(OC)cc2)c(C#N)c1-c1ccco1 | 0.2 | -2.86* | .
O=C(COC(=O)c1cccnc1)Nc1ccccc1 | -5.4 | . | 0.0492
CCCc1nc2oc3c(OC)ncnc3c2c2c1COC(C)(C)C2 | 1.4 | . | 1.15
Cc1ccc2c(COC(=O)c3cnc(C)cn3)cc(=O)oc2c1 | . | 0.5 | .
Cc1cc(C)c(NC(=O)CS(=O)CC(=O)NC2CCCc3ccccc32)c(C)c1 (centres undefined) | 2.0 | . | 0.811
C#CCOCCOCCOCCNc1nc(N2CCN(C(=O)[C@H](CCC(=O)O)n3cc(C(N)CC(C)C)nn3)CC2)nc(N2CCN(C(=O)[C@H](CCC(=O)O)n3cc(C(N)[C@H](C)CC)nn3)CC2)n1 (some centres undefined) | . | . | 0.249
CCOC(=O)N1CCN(C(=O)C2CCCCC2)CC1 | 0.4 | . | -2.57*
O=C(NC1CCCCC1)c1ccccc1NC(=O)C1CC1 | -3.0 | . | 0.122
COCc1cc(C)nc(NCCO)c1C#N | -0.3 | . | -0.459
CC(NC(=O)c1cccs1)C(c1cccs1)N1CCN(Cc2ccccc2)CC1 (centres undefined) | -0.7 | -2.14* | -0.119
C=C(Br)Cn1c(CC(C)C)nc2ccccc21 | -2.5 | -3.27* | -0.905
CCCCCNc1nc(-c2ccccc2)cs1 | -1.1 | . | 0.356
Cc1ccc(-n2nnc(-c3cccnc3Cl)n2)cc1 | . | . | -0.0169
Cc1cc(OCC(=O)Nc2ccc(S(=O)(=O)N3CCN(C)CC3)cc2)ccc1Cl | 1.6 | . | 1.23
COc1ccc(Cl)cc1N1C(=O)C2CCCN2C1c1sccc1C (centres undefined) | -6.2 | -2.35* | 1.29
SMILES | EphB4 antag | D1 mod | DAT uptake mod
CCOC(=O)c1sc(NC(=O)CSc2nnc(C(C)C)n2CC)nc1C | 3.8 | 1.02 | 2.54*
COc1ccc(OC)c([C@@H]2OCCC=C[C@H]2C)c1 | . | . | 0.533
COc1ccc(C(=O)c2coc3ccc(O)c(CN4CCOCC4)c23)cc1 | -4.3 | 2.25 | 3.46*
COC(=O)C1CN(S(=O)(=O)c2ccccc2)CCN1S(=O)(=O)c1ccccc1 (centres undefined) | 4.9 | . | 0.27
O=C(c1coc2ccc(O)c(CN3CCOCC3)c12)C1CC1 | -1.4 | 0.0543 | 0.13
Cc1cc(C(=O)CSc2nnc(Nc3ccccc3F)s2)c(C)n1CC1CCCO1 (centres undefined) | 15.5* | 1.79 | 0.0448
COc1ccccc1N=c1scc(-c2ccc3c(c2)NC(=O)CO3)n1CC1CCCO1 (centres undefined) | . | -2.79* | 0.546
CSC1=NCCN1C(=O)c1cccc(Br)c1 | -4.3 | -1.02 | -0.513
O=C1c2c(O)cc(O)cc2O[C@@]12c1c(cc(O)c3c1O[C@H](c1ccc(O)cc1)[C@@H](O)C3)O[C@@H]2c1ccc(O)cc1 | . | . | 2.16*
COC(=O)/C(=C\c1c(OC)cc(OC)cc1OC)C(=O)c1ccc2c(c1)OCO2 | . | . | 0.0593
CCOc1cc(NC(=O)c2ccco2)c(OCC)cc1NC(=O)c1cc(OC)c(OC)c(OC)c1 | -9.4 | -4.97* | 0.011
CCOc1ccccc1NC(=O)c1ccc(NC(=O)c2ccco2)cc1 | 1.2 | . | 3.94*
Cc1ccn2c(-c3csc(NCc4ccccc4)n3)c(C)nc2c1 | 7.8 | . | 2.9*
Cc1ccc(C)c(NC2=NC3(CCCCC3)N=C(N)N2)c1 | 1.1 | -5.99* | 0.362
Cc1cc(=O)n(CCO)c(O)c1C#N | -6.1 | 0.114 | 0.505
CCCc1cc(C(N)=O)c(NC(=O)C2CCCO2)s1 (centres undefined) | 0.3 | 0.876 | 1.54
